Test results taken from the supplement of paper PMC10849652.
Targets with a hit are over-represented here; the source holds about 8,800 in all. About 0.5% of all pairs of compound and target were hits.

Tests used:
Experiment in all cases: log2 fold change, soluble protein after heating vs DMSO (PISA); higher = thermal stabilisation; K562 lysate, 10 uM; active = over 0.2 and 3.5 SD of the protein, either way, in both replicates (recomputed)
erlotinib = compound: C#Cc1cccc(Nc2ncnc3cc(OCCOC)c(OCCOC)cc23)c1 [erlotinib]
Summary of the method: (§1)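 To prepare the extract, K562 pellets were dounce-homogenised in PBS pH 7.4 with 1 mM MgCl2, giving crude material at 1 mg/mL protein. This was treated with 10 μM compound for 30 min, then heated in aliquots for 3 min over 48°C-58°C before pooling and addition of NP-40 to 0.5% at 4°C. Centrifugation at 21,000xg for 90 min left soluble protein in the supernatant, which TMTpro 16plex LC-MS/MS quantified with equalised channel sums. Results are log-two fold changes in thermal stability compared with solvent controls, from duplicates.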

[1] = compound: C/C(=N\NC(=O)C1=CC(=CC=C1)S(=O)(=O)N2CCOCC2)/C3=C(C=CC(=C3)Cl)O
Summary of the method: as §1

[2] = compound: C1=CC(=CC=C1C2=NC3=C(N2)C=C(C=C3)C(=O)N)OC4=CC=C(C=C4)Cl
Summary of the method: as §1

[3] = compound: C1=CC2=C(C=CC(=C2)/C=C\3/C(=O)NC(=NCC4=CC=CS4)S3)N=C1
Summary of the method: as §1

[4] = compound: C1=CC2=NC=CN=C2C=C1/C=C/3\C(=O)NC(=O)S3
Summary of the method: as §1

[5] = compound: C1=CC=C(C=C1)C2=NC(=C(N2)C3=CC=NC=C3)C4=CC(=C(C=C4)Cl)O
Summary of the method: as §1

[6] = compound: C1=CC=C2C(=C1)C3=NNC4=CC=CC(=C43)C2=O
Summary of the method: as §1

[7] = compound: C1CCN(C1)C(=O)NC2=CC=CC(=C2)NC3=NC=C(C(=N3)NCCC4=CN=CN4)Br
Summary of the method: as §1

[8] = compound: C1CN(CCC1(CC2=CC=C(C=C2)Cl)N)C3=NC=NC4=C3C=CN4
Summary of the method: as §1

IRAK-1-4 Inhibitor I = compound: C1COCCN1CCN2C3=CC=CC=C3N=C2NC(=O)C4=CC(=CC=C4)[N+](=O)[O-] [IRAK-1-4 Inhibitor I]
Summary of the method: as §1

ibrutinib = compound: C=CC(=O)N1CCC[C@@H](n2nc(-c3ccc(Oc4ccccc4)cc3)c3c(N)ncnc32)C1 [ibrutinib]
Summary of the method: as §1

[9] = compound: CC(=O)c1cnc2ccc(-c3cc(Cl)c(O)c(Cl)c3)nc2c1N[C@H]1CC[C@H](CN(C)C)CC1
Summary of the method: as §1

ralimetinib = compound: CC(C)(C)Cn1c(N)nc2ccc(-c3[nH]c(C(C)(C)C)nc3-c3ccc(F)cc3)nc21 [ralimetinib]
Summary of the method: as §1

[10] = compound: CC(C)(O)CC(=O)NCCn1ccc2ncnc(Nc3ccc(Oc4cccc(C(F)(F)F)c4)c(Cl)c3)c21
Summary of the method: as §1

[11] = compound: CC(C)C1=C2N=C(C=C(N2N=C1)NCC3=CC=CC=C3)NCCCCCCN
Summary of the method: as §1

[12] = compound: CC1=C(C(CC(=O)N1)C2=CC=C(C=C2)C(F)(F)F)C(=O)NC3=C(C=C4C(=C3)C=NN4)F
Summary of the method: as §1

[13] = compound: CC1=C(C2=C(C=C1)C(=O)C3=CC=CC=C3N2CCCN)C
Summary of the method: as §1

[14] = compound: CC1=C(C=C(C=C1)NC(=O)C2=CC(=CC=C2)C(C)(C)C#N)NC3=CC4=C(C=C3)N=CN(C4=O)C
Summary of the method: as §1

[15] = compound: CC1=C(C=C(C=C1)NC(=O)C2=CC(=CC=C2)N(C)C)NC(=O)C3=CC=C(C=C3)O
Summary of the method: as §1

[16] = compound: CC1=CC=C(C=C1)SC2=C3C=C(SC3=CN=C2)C(=O)N
Summary of the method: as §1

Measured: log2 fold change

ENO1 isoform 2 (UniProt P06733)
UniProt P06733, sequence (P06733 whole entry, looked up): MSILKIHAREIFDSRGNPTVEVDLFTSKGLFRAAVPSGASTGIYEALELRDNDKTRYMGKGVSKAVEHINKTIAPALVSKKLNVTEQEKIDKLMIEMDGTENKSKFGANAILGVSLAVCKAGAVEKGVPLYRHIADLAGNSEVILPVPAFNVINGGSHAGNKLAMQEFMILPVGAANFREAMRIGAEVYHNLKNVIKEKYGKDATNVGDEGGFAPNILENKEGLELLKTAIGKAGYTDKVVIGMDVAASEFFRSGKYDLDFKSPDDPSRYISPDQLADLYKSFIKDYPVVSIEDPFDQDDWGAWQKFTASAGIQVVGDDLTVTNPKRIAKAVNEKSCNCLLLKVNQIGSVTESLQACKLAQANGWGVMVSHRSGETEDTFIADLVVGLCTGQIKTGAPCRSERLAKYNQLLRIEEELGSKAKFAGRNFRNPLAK
inactive: erlotinib -0.02 | [1] -0.039 | [2] -0.035 | [3] -0.021 | [4] -0.016 | [5] -0.003 | [6] -0.066 | [7] -0.033 | [8] 0.027 | IRAK-1-4 Inhibitor I 0.015 | ibrutinib -0.043 | [9] 0.008 | ralimetinib 0.02 | [10] -0.07 | [11] 0.028 | [12] -0.009 | [13] -0.013 | [14] 0.023 | [15] -0.002 | [16] -0.015

ERAL1 (UniProt O75616)
inactive: erlotinib -0.016 | [1] -0.003 | [2] 0.05 | [3] -0.014 | [4] 0.03 | [5] 0.015 | [6] -0.027 | [7] -0.041 | [8] -0.047 | IRAK-1-4 Inhibitor I -0.042 | ibrutinib 0.052 | [9] -0.042 | ralimetinib 0.03 | [10] 0.011 | [11] -0.007 | [12] 0.047 | [13] 0.03 | [14] 0.014 | [15] 0.045 | [16] 0.018

GEMIN4 (UniProt P57678)
inactive: erlotinib 0.023 | [1] -0.029 | [2] -0.036 | [3] 0.046 | [4] 0.038 | [5] -0.017 | [6] -0.032 | [7] -0.004 | [8] 0.018 | IRAK-1-4 Inhibitor I -0.023 | ibrutinib 0.003 | [9] -0.028 | ralimetinib 0.056 | [10] 0.001 | [11] 0.051 | [12] 0.007 | [13] -0.048 | [14] -0.005 | [15] 0.059 | [16] 0.011

EXOC2 (UniProt Q96KP1)
UniProt Q96KP1, sequence (Q96KP1 whole entry, looked up): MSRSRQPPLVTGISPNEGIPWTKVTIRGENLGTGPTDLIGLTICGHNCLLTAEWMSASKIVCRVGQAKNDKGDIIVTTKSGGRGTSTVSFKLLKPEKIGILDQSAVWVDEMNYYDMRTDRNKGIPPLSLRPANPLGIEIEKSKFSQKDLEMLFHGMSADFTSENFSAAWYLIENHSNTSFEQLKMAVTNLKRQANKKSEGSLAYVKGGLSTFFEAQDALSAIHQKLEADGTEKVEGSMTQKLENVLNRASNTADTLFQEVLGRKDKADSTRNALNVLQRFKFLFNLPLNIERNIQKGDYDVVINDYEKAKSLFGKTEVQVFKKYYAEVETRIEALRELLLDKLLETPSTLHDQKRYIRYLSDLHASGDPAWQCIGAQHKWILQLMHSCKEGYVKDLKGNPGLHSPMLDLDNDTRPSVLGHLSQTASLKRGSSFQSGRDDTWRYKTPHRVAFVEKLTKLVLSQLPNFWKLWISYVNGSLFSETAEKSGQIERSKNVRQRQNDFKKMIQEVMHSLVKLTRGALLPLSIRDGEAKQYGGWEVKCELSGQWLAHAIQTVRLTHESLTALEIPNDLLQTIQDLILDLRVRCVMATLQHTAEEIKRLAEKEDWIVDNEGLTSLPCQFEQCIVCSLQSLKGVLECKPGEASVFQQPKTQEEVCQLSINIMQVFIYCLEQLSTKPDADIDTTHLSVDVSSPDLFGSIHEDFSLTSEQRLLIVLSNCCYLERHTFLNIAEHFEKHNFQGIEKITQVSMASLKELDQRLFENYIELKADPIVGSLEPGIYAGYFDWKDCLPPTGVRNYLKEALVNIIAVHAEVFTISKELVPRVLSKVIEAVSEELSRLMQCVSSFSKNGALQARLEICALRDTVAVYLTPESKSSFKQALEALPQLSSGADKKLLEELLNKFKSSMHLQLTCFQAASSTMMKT
inactive: erlotinib 0.011 | [1] -0.008 | [2] -0.028 | [3] 0.049 | [4] -0.008 | [5] -0.001 | [6] -0.042 | [7] -0.018 | [8] 0.016 | IRAK-1-4 Inhibitor I 0.009 | ibrutinib 0.014 | [9] 0.003 | ralimetinib 0.049 | [10] -0.027 | [11] -0.022 | [12] 0.01 | [13] -0.019 | [14] 0.016 | [15] 0.032 | [16] 0.004

EWSR1 isoform 5 (UniProt Q01844)
inactive: erlotinib -0.135 | [1] -0.037 | [2] -0.1 | [3] 0.012 | [4] 0.015 | [5] 0.037 | [6] 0.015 | [7] -0.009 | [8] -0.028 | IRAK-1-4 Inhibitor I 0.018 | ibrutinib -0.016 | [9] -0.026 | ralimetinib -0.017 | [10] -0.011 | [11] 0.038 | [12] -0.012 | [13] 0.016 | [14] -0.023 | [15] -0.033 | [16] 0

ERI1 (UniProt Q8IV48)
inactive: erlotinib -0.015 | [1] 0.073 | [2] -0.009 | [3] 0.019 | [4] -0.028 | [5] 0.134 | [6] -0.03 | [7] -0.009 | [8] -0.036 | IRAK-1-4 Inhibitor I -0.111 | ibrutinib -0.037 | [9] 0.022 | ralimetinib -0.035 | [10] 0.085 | [11] 0.084 | [12] -0.05 | [13] 0 | [14] -0.033 | [15] 0.411 | [16] 0.012

EDC4 (UniProt Q6P2E9)
UniProt Q6P2E9, sequence (Q6P2E9 whole entry, looked up): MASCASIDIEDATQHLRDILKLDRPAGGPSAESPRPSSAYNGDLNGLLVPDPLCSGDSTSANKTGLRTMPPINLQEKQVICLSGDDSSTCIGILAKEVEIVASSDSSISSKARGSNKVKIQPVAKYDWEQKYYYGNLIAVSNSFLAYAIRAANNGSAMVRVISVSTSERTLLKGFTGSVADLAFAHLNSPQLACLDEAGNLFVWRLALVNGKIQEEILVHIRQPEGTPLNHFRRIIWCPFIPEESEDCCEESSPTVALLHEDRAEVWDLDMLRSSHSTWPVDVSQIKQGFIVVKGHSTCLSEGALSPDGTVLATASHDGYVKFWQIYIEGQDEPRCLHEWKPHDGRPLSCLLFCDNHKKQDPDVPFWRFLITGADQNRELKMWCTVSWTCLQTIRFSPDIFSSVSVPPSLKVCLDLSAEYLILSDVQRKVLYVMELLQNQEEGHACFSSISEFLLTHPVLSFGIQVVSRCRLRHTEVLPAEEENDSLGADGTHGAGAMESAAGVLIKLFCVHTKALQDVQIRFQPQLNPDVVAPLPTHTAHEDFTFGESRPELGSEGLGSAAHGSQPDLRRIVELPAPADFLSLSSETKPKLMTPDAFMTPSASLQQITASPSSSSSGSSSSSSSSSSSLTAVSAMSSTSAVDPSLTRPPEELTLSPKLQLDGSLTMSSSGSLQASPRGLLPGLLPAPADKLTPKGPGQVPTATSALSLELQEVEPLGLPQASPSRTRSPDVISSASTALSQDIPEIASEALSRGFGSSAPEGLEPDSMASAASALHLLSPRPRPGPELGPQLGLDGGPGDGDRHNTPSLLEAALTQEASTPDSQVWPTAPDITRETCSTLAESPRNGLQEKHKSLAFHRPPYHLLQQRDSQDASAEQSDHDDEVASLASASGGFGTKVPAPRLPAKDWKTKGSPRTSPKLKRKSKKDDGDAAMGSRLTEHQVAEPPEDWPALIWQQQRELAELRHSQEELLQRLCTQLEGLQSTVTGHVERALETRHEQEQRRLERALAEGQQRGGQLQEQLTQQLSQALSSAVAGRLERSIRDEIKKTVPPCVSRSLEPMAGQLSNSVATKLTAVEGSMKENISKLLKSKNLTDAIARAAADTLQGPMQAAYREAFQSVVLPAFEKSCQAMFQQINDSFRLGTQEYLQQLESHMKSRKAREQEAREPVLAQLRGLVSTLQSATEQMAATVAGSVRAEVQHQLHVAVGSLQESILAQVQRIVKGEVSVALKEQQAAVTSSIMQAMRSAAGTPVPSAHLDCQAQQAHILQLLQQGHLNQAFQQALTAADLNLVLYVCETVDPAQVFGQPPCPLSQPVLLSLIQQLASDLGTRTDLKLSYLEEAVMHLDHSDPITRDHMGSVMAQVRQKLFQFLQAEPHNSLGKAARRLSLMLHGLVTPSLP
inactive: erlotinib 0.002 | [1] -0.026 | [2] -0.022 | [3] 0.001 | [4] 0.006 | [5] -0.001 | [6] -0.02 | [7] -0.015 | [8] 0.014 | IRAK-1-4 Inhibitor I 0.013 | ibrutinib -0.001 | [9] 0.001 | ralimetinib 0.028 | [10] -0.009 | [11] -0.011 | [12] 0.004 | [13] -0.006 | [14] 0.006 | [15] 0 | [16] -0.019

EIF2AK2 (UniProt P19525)
UniProt P19525, sequence (P19525 whole entry, looked up): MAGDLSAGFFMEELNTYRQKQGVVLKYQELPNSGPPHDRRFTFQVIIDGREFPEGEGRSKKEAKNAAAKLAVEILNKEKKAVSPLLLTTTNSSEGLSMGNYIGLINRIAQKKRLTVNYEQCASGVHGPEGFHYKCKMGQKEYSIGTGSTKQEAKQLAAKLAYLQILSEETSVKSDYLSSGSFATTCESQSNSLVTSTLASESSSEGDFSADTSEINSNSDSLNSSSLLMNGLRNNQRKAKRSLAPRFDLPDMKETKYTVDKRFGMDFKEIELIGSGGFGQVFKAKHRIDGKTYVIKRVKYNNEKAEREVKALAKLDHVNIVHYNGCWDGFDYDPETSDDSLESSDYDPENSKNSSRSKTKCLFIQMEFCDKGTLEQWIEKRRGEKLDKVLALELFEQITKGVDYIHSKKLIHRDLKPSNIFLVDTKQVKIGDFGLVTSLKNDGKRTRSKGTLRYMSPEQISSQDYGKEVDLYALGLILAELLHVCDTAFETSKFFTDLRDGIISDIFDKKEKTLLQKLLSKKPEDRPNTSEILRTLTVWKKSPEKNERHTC
inactive: erlotinib 0.02 | [1] 0.011 | [2] -0.055 | [3] -0.072 | [4] 0.003 | [5] 0.005 | [6] -0.039 | [7] -0.013 | [8] 0.016 | IRAK-1-4 Inhibitor I -0.011 | ibrutinib 0.014 | [9] 0.015 | ralimetinib -0.025 | [10] 0.035 | [11] -0.009 | [12] 0.015 | [13] -0.008 | [14] -0.015 | [15] -0.019 | [16] -0.03

FPGT (UniProt O14772)
inactive: erlotinib 0.031 | [1] -0.005 | [2] -0.003 | [3] 0.011 | [4] 0.023 | [5] -0.002 | [6] -0.108 | [7] 0.006 | [8] -0.013 | IRAK-1-4 Inhibitor I 0.023 | ibrutinib -0.016 | [9] -0.033 | ralimetinib 0.005 | [10] 0.011 | [11] 0.014 | [12] 0.009 | [13] 0.029 | [14] 0.02 | [15] 0.003 | [16] -0.033

ENY2 (UniProt Q9NPA8)
UniProt Q9NPA8, sequence (Q9NPA8 whole entry, looked up): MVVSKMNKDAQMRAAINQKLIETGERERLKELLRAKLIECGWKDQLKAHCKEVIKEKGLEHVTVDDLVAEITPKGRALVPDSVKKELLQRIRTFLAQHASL
inactive: erlotinib 0.033 | [1] 0.03 | [2] -0.015 | [3] 0.002 | [4] -0.026 | [5] 0.043 | [6] 0.081 | [7] 0.104 | [8] -0.087 | IRAK-1-4 Inhibitor I -0.019 | ibrutinib 0.161 | [9] 0.038 | ralimetinib -0.021 | [10] 0.057 | [11] 0 | [12] -0.069 | [13] 0.066 | [14] 0.075 | [15] -0.052 | [16] 0.035

G6PD isoform 2 (UniProt P11413)
UniProt P11413, sequence (P11413 whole entry, looked up): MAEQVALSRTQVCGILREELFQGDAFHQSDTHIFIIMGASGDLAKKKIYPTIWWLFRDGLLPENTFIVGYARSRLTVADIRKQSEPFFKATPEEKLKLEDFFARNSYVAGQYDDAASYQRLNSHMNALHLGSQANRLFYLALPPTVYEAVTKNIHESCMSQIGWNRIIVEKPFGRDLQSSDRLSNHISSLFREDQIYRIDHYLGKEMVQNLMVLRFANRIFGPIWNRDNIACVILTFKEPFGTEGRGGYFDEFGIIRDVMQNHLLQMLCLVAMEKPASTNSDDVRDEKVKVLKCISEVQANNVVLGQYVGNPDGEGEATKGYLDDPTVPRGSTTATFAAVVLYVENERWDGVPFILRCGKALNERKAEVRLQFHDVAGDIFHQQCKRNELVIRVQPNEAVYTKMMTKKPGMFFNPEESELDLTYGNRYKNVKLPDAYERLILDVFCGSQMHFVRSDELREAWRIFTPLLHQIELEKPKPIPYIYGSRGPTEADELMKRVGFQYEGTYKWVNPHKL
inactive: erlotinib 0.034 | [1] 0.05 | [2] 0.024 | [3] 0.016 | [4] 0.018 | [5] -0.001 | [6] -0.002 | [7] 0.006 | [8] 0.011 | IRAK-1-4 Inhibitor I 0.001 | ibrutinib -0.006 | [9] 0.001 | ralimetinib 0.023 | [10] 0.012 | [11] 0.018 | [12] -0.02 | [13] 0.045 | [14] -0.002 | [15] 0.024 | [16] 0.003

FAM118A (UniProt Q9NWS6)
UniProt Q9NWS6, sequence (Q9NWS6 whole entry, looked up): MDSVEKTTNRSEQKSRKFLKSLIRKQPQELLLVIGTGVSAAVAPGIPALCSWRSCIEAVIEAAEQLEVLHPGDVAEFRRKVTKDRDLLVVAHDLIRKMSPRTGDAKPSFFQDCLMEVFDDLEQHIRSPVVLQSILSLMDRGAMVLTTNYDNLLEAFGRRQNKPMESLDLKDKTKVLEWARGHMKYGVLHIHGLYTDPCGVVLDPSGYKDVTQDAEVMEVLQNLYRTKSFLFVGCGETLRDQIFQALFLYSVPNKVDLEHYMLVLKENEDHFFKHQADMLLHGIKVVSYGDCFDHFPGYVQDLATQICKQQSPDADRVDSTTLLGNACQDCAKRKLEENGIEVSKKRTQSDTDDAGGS
inactive: erlotinib 0.03 | [1] -0.03 | [2] -0.016 | [3] 0.022 | [4] 0.029 | [5] 0.012 | [6] -0.006 | [7] 0.021 | [8] 0.048 | IRAK-1-4 Inhibitor I 0.051 | ibrutinib -0.024 | [9] 0.01 | ralimetinib 0.041 | [10] -0.052 | [11] -0.01 | [12] -0.004 | [13] -0.052 | [14] 0.015 | [15] 0.014 | [16] -0.004

ECI2 (UniProt O75521)
UniProt O75521, sequence (O75521 whole entry, looked up): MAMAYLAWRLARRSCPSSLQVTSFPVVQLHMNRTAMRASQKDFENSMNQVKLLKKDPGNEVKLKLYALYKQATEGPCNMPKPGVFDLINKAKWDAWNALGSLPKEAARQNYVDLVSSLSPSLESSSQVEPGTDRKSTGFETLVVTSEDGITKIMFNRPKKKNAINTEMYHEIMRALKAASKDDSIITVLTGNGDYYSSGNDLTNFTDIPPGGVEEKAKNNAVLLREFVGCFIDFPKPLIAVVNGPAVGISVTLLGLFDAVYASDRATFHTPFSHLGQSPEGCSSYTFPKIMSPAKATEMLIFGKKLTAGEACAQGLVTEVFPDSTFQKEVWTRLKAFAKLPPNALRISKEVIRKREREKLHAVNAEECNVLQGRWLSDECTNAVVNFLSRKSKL
inactive: erlotinib 0.032 | [1] 0.01 | [2] 0.024 | [3] -0.011 | [4] 0.022 | [5] -0.019 | [6] -0.111 | [7] -0.03 | [8] 0.045 | IRAK-1-4 Inhibitor I 0.054 | ibrutinib 0.01 | [9] -0.027 | ralimetinib -0.033 | [10] -0.049 | [11] -0.015 | [12] -0.013 | [13] -0.008 | [14] 0.013 | [15] 0.007 | [16] 0

FASTKD5 (UniProt Q7L8L6)
inactive: erlotinib 0.061 | [1] 0.019 | [2] -0.054 | [3] 0.023 | [4] 0.013 | [5] -0.014 | [6] -0.066 | [7] -0.047 | [8] 0.013 | IRAK-1-4 Inhibitor I -0.019 | ibrutinib -0.134 | [9] 0.056 | ralimetinib 0.073 | [10] 0.007 | [11] -0.027 | [12] 0.032 | [13] 0.006 | [14] 0.021 | [15] 0.008 | [16] -0.053

FTSJ1 (UniProt Q9UET6)
UniProt Q9UET6, sequence (Q9UET6 whole entry, looked up): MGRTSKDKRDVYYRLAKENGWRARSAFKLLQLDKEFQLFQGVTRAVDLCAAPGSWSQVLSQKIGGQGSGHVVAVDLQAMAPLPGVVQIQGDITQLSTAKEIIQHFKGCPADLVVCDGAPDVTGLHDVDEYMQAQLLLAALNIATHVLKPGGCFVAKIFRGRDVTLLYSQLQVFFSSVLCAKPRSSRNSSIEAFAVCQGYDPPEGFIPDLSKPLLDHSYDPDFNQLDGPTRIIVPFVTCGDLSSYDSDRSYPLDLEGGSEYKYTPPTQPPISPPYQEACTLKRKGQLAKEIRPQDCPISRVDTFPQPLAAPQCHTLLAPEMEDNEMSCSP
inactive: erlotinib -0.008 | [1] 0 | [2] 0.039 | [3] 0.005 | [4] -0.025 | [5] 0.07 | [6] 0.034 | [7] -0.007 | [8] 0.016 | IRAK-1-4 Inhibitor I 0.019 | ibrutinib 0.004 | [9] -0.006 | ralimetinib -0.03 | [10] 0.094 | [11] -0.054 | [12] 0.011 | [13] 0.069 | [14] -0.024 | [15] 0.062 | [16] 0.03

FLT4 (UniProt P35916)
inactive: erlotinib 0.047 | [1] 0.036 | [2] 0.038 | [3] 0.039 | [4] 0.075 | [5] 0.046 | [6] 0.044 | [7] -0.097 | [8] 0.087 | IRAK-1-4 Inhibitor I -0.029 | ibrutinib 0.062 | [9] 0.064 | ralimetinib 0.012 | [10] -0.005 | [11] -0.057 | [13] 0.038 | [15] -0.019 | [16] 0.005
